Inconclusive results are not listed. Calls of active or inactive are those of the source. Unless noted, calls follow the shape of the dose curve; as a rule, active = well fitted curve in the direction sought with a large enough effect in the repeat runs; inconclusive = weak or mixed curves; inactive = no such curve, though single readings can be large; an effect the other way counts as inactive or inconclusive.
Assays:
[1] = qHTS assay for small molecules that induce genotoxicity in human embryonic kidney cells expressing luciferase-tagged ATAD5 (AID 651632); also: nearly all actives have a fitted effect of over 15% in size
Outline: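 DMSO vehicle served as the control. HEK293T reporter cells, 16 hr at 37C, then 30 min Amplite at room temperature; ATAD5 induction is measured as luciferase activity.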

[2] = qHTS assay for small molecule agonists of the p53 signaling pathway - cell viability (AID 651633; calls by dose curve;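 also: p53RE-bla HCT reporter cells with a stable beta-lactamase p53 reporter; series mostly up to about 83 µM; nearly all actives have a fitted effect of over 30% in size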)
Outline: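 p53RE-bla cells, seeded at 4,000 per well and rested 5 h at 37 C/5% CO2, received compounds in DMSO for 16 h at 37 C. CellTiter-Glo was then added, and luminescence was read after 30 min at room temperature to gauge cytotoxicity.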

[3] = qHTS assay for small molecules that induce genotoxicity in human embryonic kidney cells expressing luciferase-tagged ATAD5 - cell viability (AID 651634; calls by dose curve; also: nearly all actives have a fitted effect of over 25% in size)
Outline: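 Here HEK293T cells with the ATAD5 luciferase reporter are incubated with test compounds for 15.5 hr, and cytotoxicity is then gauged by measuring protease activity in live cells using fluorescence.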

[4] = qHTS assay for small molecule disruptors of the mitochondrial membrane potential - cell viability (AID 720634; calls by dose curve;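 also: human HepG2 liver cancer cells; series mostly up to about 83 µM; nearly all actives have a fitted effect of over 20% in size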)
Outline: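 Viability of HepG2 cells is scored from ATP content by luminescence; cells are exposed to compound for 1 hr at 37 C and 5% CO2, then dosed with m-MPI dye before the CellTiter-Glo reagent.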

[5] = qHTS assay to test for compound auto fluorescence at 590 nm (red) in HepG2 cells (AID 720674)
Outline: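 Intrinsic compound fluorescence in the red window (Ex/Em 540/590 nm) is measured in attached HepG2 cells exposed for 1 hr, DMSO vehicle as baseline, benchmarked to Rose Bengal sodium.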

[6] = qHTS assay to test for compound auto fluorescence at 535 nm (green) in HepG2 cells (AID 720675)
[7] = qHTS assay to test for compound auto fluorescence at 460 nm (blue) in HEK293 cells (AID 720678)
Outline: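 Blue-channel (Ex/Em 405/460 nm) intensity measured in HEK293 cultures after overnight compound exposure at 37C; signal expressed relative to triamterene. Cells plated 2,000 per well in 10% dialyzed FBS medium and allowed 4-5 hr to attach.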

[8] = qHTS assay to test for compound auto fluorescence at 590 nm (red) in HEK293 cells (AID 720679)
Outline: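 Red-channel autofluorescence (Ex/Em 540/590 nm; Rose Bengal sodium reference) was measured after overnight 37C, 5% CO2 exposure of attached HEK293 cells, 2,000 per well in medium with 10% dialyzed FBS.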

[9] = qHTS assay to test for compound auto fluorescence at 535 nm (green) in HEK293 cells (AID 720680)
[10] = qHTS assay to test for compound auto fluorescence at 460 nm (blue) in HEK293 cell free culture (AID 720681)
Outline: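 Test compounds were pinned into cell-free culture medium (DMEM with 10% FBS) and fluorescence was read directly at Ex/Em 405/460 nm. Signals were expressed as fluorescence equivalents of triamterene, with DMSO vehicle as control.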

[11] = qHTS assay to test for compound auto fluorescence at 535 nm (green) in HEK293 cell free culture (AID 720682)
Outline: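 Using fluorescein as calibrant, autofluorescence was quantified at 485/535 nm in cell-free DMEM containing 10% FBS after pintool addition of compound or vehicle.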

[12] = qHTS assay to test for compound auto fluorescence at 590 nm (red) in HEK293 cell free culture (AID 720683)
Outline: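 Tox21 10K library compounds were pinned into cell-free DMEM with 10% FBS and fluorescence was read at excitation 540 nm. Activity is expressed as Rose Bengal sodium equivalency.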

[13] = qHTS assay to test for compound auto fluorescence at 590 nm (red) in HepG2 cell free culture (AID 720684)
Outline: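 Readout: intrinsic compound fluorescence at 590 nm emission after 540 nm excitation, scaled to Rose Bengal sodium. Matrix was cell-free MEM with 10% FBS; DMSO vehicle wells served as control.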

[14] = qHTS assay to test for compound auto fluorescence at 460 nm (blue) in HepG2 cell free culture (AID 720685)
Outline: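 Cell-free plates of MEM plus 10% FBS received 23 nL compound or DMSO vehicle; blue-channel (405/460 nm) intensity scored against triamterene as reference fluorophore.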

[15] = qHTS assay to test for compound auto fluorescence at 535 nm (green) in HepG2 cell free culture (AID 720686)
[16] = qHTS assay to test for compound auto fluorescence at 460 nm (blue) in HepG2 cells (AID 720687)
Outline: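 Cells (2,000/well in MEM with 10% FBS) attached overnight at 37 C, then were exposed to compound or DMSO for 1 hr at 37 C, 5% CO2. Fluorescence read at Ex/Em 405/460 nm, expressed as triamterene-equivalent signal.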

[17] = target: Glucocorticoid receptor (Homo sapiens) (UniProt P04150); assay: qHTS assay to identify small molecule agonists of the glucocorticoid receptor (GR) signaling pathway (AID 720691; active = well fitted activation curve with a large enough effect in the signal ratio in the repeat runs, not every such curve was filed as active; the % refers to the signal ratio)
Glucocorticoid receptor (Homo sapiens), sequence (P04150 whole entry, looked up): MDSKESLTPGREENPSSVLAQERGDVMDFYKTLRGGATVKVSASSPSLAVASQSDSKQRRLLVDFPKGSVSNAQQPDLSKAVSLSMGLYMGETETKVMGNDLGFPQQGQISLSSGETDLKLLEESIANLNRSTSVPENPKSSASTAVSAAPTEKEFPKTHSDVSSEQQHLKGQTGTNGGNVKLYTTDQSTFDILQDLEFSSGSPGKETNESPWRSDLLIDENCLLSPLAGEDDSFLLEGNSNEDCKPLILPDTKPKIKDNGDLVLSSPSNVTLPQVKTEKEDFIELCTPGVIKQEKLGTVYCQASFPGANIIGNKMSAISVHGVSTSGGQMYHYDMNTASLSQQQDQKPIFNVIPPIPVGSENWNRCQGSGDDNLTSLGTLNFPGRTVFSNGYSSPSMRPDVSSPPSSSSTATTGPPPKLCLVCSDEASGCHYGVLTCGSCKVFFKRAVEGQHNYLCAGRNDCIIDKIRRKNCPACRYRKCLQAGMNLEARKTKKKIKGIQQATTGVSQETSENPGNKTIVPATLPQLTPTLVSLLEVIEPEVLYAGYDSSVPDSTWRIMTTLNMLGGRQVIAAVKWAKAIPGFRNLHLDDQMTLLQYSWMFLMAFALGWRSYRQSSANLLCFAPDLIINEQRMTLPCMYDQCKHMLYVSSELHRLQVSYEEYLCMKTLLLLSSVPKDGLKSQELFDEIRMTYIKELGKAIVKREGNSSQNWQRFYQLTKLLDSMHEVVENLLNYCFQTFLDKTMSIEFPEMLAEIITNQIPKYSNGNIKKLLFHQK
Outline: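 Compounds in DMSO, alongside positive controls, were added to GR-bla HeLa reporter cells and incubated 18 h at 37 C; GRE-driven beta-lactamase was detected by fluorescence after 2 h with FRET substrate at room temperature.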

[18] = qHTS assay for small molecule agonists of the p53 signaling pathway (AID 651631; calls by dose curve; also: nearly all actives have a fitted effect of over 15% in size)
Outline: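 Stably transfected HCT-116 cells (beta-lactamase behind p53 response elements) get compounds after a 5 h settling period; 16 h later at 37 °C, FRET substrate is loaded and fluorescence read after 2 h.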

[19] = qHTS assay for small molecule disruptors of the mitochondrial membrane potential (AID 720635)
Outline: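 HepG2 cells (2,000/well) attached overnight at 37C, then took compound for 1 hr at 37C, 5% CO2. Mito-MPS dye was added for 30 min; fluorescence was read at 490/535 nm (monomers) and 540/590 nm (aggregates).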

Measured: Potency

Clc1ccccc1Cl
not listed: [18] | [19]
inactive: all other assays above

COC(=O)c1ccccc1N
not listed: [1] | [11]
inactive: all other assays above

OCCN(CCO)CCO
not listed: [1] | [2] | [4] | [6] | [17] | [18] | [19]
inactive: all other assays above

CN1C(=O)CN=C(c2ccccc2)c2cc(Cl)ccc21
not listed: [1]
inactive: all other assays above

CC(C)OC(=O)Nc1cccc(Cl)c1
not listed: [4] | [17] | [19]
inactive: all other assays above

C#CCN(C)[C@H](C)Cc1ccccc1
not listed: [6] | [11] | [18] | [19]
inactive: all other assays above

Reference: PubChem BioAssay (Tox21)
